Measurements from PubChem BioAssay AID720704 (The Scripps Research Institute Molecular Screening Center, 2013).
Out of some 370,000 compounds screened, about 660 (0.18%) were called active. No stated cut-off is given here; in the data, active means inhibition above about 11%; inactive means the rest. The entries come from a sample that favours actives as a whole.

What follows are compounds tested against 1-phosphatidylinositol 4,5-bisphosphate phosphodiesterase beta-3 (Homo sapiens) (UniProt Q01970) (assay: phospholipase C beta3 enzyme inhibition – biochemical, fluorescence, primary screen (AID 720704;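 further: 0% = median of compound wells on plate and 100% = full blocker control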)). Conditions: Purified PLC-beta3, fluorogenic substrate, at 12.2 µM, hits give high values.
Chain of 1-phosphatidylinositol 4,5-bisphosphate phosphodiesterase beta-3 (Homo sapiens) (Q01970 whole entry, looked up): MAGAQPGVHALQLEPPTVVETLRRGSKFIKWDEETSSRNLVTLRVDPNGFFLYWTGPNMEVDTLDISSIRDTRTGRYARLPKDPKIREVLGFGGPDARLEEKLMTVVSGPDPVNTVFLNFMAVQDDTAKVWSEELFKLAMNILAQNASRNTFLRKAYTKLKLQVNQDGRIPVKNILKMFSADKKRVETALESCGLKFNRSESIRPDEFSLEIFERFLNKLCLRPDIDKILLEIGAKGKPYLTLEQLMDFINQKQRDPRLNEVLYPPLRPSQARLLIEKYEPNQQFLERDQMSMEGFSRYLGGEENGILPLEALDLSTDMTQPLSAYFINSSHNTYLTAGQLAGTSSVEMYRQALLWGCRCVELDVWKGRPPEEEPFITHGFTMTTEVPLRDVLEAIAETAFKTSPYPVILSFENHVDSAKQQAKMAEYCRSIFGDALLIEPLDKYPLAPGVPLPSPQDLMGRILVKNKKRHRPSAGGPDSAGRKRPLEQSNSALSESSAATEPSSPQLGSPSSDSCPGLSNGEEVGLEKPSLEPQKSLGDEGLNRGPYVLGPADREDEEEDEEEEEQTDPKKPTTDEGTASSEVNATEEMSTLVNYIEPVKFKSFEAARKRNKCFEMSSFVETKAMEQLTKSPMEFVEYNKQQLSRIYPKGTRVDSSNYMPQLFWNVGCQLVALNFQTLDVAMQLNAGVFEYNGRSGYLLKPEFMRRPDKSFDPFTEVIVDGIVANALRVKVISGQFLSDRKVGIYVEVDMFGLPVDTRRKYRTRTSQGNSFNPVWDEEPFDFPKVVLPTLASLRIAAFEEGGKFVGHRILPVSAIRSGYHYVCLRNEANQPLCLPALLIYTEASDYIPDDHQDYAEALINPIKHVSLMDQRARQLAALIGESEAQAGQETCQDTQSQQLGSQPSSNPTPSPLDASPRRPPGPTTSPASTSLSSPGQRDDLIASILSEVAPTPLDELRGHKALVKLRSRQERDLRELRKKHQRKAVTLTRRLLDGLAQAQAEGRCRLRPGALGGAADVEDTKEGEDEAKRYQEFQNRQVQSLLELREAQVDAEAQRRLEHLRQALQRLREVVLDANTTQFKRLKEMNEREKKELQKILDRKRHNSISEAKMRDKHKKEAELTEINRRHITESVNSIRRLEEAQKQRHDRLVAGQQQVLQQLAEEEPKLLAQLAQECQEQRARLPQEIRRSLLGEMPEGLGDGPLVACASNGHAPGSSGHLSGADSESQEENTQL

inhibition, inactive:
Cc1ccc(S(=O)(=O)N2CCC(C(=O)N[C@@H](C)C(=O)NCc3ccco3)CC2)cc1 0.13%
Cc1cc2c(cc1C)NC(c1ccccn1)C1=C(CC(C)(C)CC1=O)N2 (configuration not stated) -15%
COc1ccc(C)cc1NC(=O)CSc1nnc(CC(=O)Nc2ccccc2F)n1C -4.5%
CCOC(=O)c1cc2ccccc2n1CC(=O)c1ccccc1 -2.72%
O=C(NC1CCCC1)C1CC(=O)N(c2ccc(F)cc2)C1 (configuration not stated) 1.14%
CC(C)=CCN1CCN(Cc2cc3ccccc3[nH]2)CC1CCO (configuration not stated) -5.94%
CN1CCN(C(=O)Cn2c(C(F)(F)F)nc3ccccc32)CC1 5.24%
CCC(C(=O)NCCC(C)C)N(Cc1ccccc1Cl)C(=O)c1snc(C(N)=O)c1N (configuration not stated) -123%
COc1ccc(C(=O)NC2(C(F)(F)F)NC(=O)N(CCCc3ccccc3)C2=O)c(OC)c1OC (configuration not stated) 0.7%
Cc1ccc(NC(=O)c2nc[nH]c2C(=O)N2CCCCC2)c(C(=O)c2ccccc2)c1 -2.21%
CC1C(=O)Nc2ccccc2N1C(=O)c1c(F)cccc1F (configuration not stated) -2.5%
C=CC[C@@H](CC(=O)N[C@@H](CO)Cc1ccccc1)C(=O)N[C@H](COC(=O)[C@H](CC=C)CC(=O)OC(C)(C)C)Cc1ccccc1 2.78%
O=C(COC(=O)c1ccc(F)c(S(=O)(=O)N2CCOCC2)c1)NCc1ccc2c(c1)OCO2 -5.58%
CCOCCCNC(=O)C1(O)c2cc(Br)ccc2NC(=O)N1c1ccc(C)c(C)c1 (configuration not stated) 0.25%
O=C(Nc1ccccc1C(=O)NCC1CCCO1)c1ccccc1F (configuration not stated) -7.42%
Cc1ccsc1C(=O)N[C@@H](C)c1nnc2ccccn12 -1.93%
Cc1ccc(S(=O)(=O)N2CCC(C(=O)OCC(=O)N(C)c3ccccc3)CC2)cc1C -0.47%
Cc1ccc(C)c(NC(=O)C2CCCN2C(=O)OC(C)(C)C)c1 (configuration not stated) 5.04%
CCOC(=O)[C@H]1CCC[C@@H](NS(=O)(=O)c2ccc(NC(C)=O)cc2)C1 -1.08%
COC(=O)c1cc(NC(=O)c2nn(C)c(=O)c3ccccc23)cc(C(=O)OC)c1 0.09%
COC(=O)C1=C(N)Oc2cc(C)oc(=O)c2C1c1cccnc1 (configuration not stated) -0.05%
CCOC(=O)C1=CCC2C(=O)N(Cc3ccccc3)C(=O)C12 (configuration not stated) 0.58%
O=C(CN(CC1CCCO1)C(=O)CNS(=O)(=O)c1ccc(F)cc1)NCc1ccco1 (configuration not stated) 1.51%
CCCC/S(C)=N/S(=O)(=O)c1ccc(C)cc1 (configuration not stated) 3.14%
CC(=O)N1c2ccc(S(=O)(=O)N3CCCC(C(=O)NCc4ccc(Cl)cc4)C3)cc2CC1C (configuration not stated) -2.78%
CCNC(=S)N1CCC(c2nc3cc(C)c(C)cc3[nH]2)CC1 0.08%
OCC1OC(n2cnc3c(N4CCCC4)ncnc32)C(O)C1O (configuration not stated) -4.64%
Cc1c(C)c2ccc(OCC(=O)N3CCN(c4cccc(Cl)c4)CC3)cc2oc1=O -8.02%
CCOc1ccc(S(=O)(=O)Nc2ccncc2)c(C)c1C 1.51%
CCCNC(=O)NC(=O)COC(=O)CC(NC(N)=O)c1ccc(Cl)cc1 (configuration not stated) 0.66%
NC(=O)C1CC=CCC1C(=O)OCC(Cl)=C(Cl)Cl (configuration not stated) -21%
Cc1cc(C)c2nc(SCC(=O)N(C)C3CCS(=O)(=O)C3)cc(C)c2c1 (configuration not stated) 2.26%
CCC(C)(C(=O)NC1CCCCC1)N(C)C(=O)c1ccc2c(c1)OCO2 (configuration not stated) 3.07%
O=C(C(=O)N1CCN(c2ccccc2)CC1)c1ccc2c(c1)OCO2 -0.14%
O=C(NC(CC(=O)N1CCN(c2ccccc2)CC1)c1ccccc1)c1ccccc1Cl (configuration not stated) 2.68%
Cc1nnc(SCc2nc3ccccc3nc2C)s1 2.42%
CC(C)c1nc2oc3c(N4CCN(C)CC4)ncnc3c2c2c1CCC2 -17.2%
CCc1cc2c(=O)c(-c3ccon3)c(N)oc2cc1OC -1.51%
CCN(C(=O)COc1cccnc1[N+](=O)[O-])C1CCS(=O)(=O)C1 (configuration not stated) 3.82%
O=[N+]([O-])c1cc([N+](=O)[O-])c2cccnc2c1O -4.85%
CC1(C(=O)NCc2ccco2)Cc2c(-c3ccc4c(c3)OCO4)ccnc2O1 (configuration not stated) -9.86%
CCC(=O)c1ccc(OCC(=O)OCC(=O)N2CCc3ccccc3C2)cc1 -10.2%
Cc1cc(C)c(NC(=O)CSc2nc3ccncc3[nH]2)c(C)c1 -1.6%
NNC(=O)C1CC(O)CN1S(=O)(=O)c1ccc(Cl)cc1 (configuration not stated) -6.44%
O=C1NCC(Nc2ccccc2)C(=O)N1 (configuration not stated) 1.2%
Fc1ccc(CNCc2ccc(Br)cc2)cc1 1.89%
O=C1NC2(CCCCC2)N=C1c1ccccc1 10%

inhibition, active:
Cc1cccc(C(=O)NCCCN2CCCC2=O)c1 11.5%
CCOc1ccccc1C1CC(c2cccc(NS(C)(=O)=O)c2)=NN1C(=O)c1ccccc1 (configuration not stated) 13.2%
COc1ccc(S(=O)(=O)N2CCC(C(=O)OCC(=O)c3ccccc3)CC2)cc1[N+](=O)[O-] 10.8%
Cc1nc(Nc2ccccc2C)c2cnn(C)c2n1 13.1%
COc1ccc([N+](=O)[O-])cc1N(CC(O)Cn1nnc2ccccc21)S(=O)(=O)c1ccc(C)cc1 (configuration not stated) 11.5%
CCOc1ccccc1NC(=O)c1cccnc1 12.6%
CCc1c(Nc2ccccc2C)nc(N)[nH]c1=O 14.8%
CCC1CCCCN1C(=O)CSc1nc(C)cc(C)n1 (configuration not stated) 19.7%
Cc1cc2nc(SCCN3CCOCC3)[nH]c2cc1C 10.8%
COc1ccccc1/C=N\Nc1cc(C)nc(-n2nc(C)cc2C)n1 11.2%
